# Test results as given in PubChem BioAssay (NCATS).
# “And” between values parts separate entries of the source, which are not always exact repeats. Identical values can stand only once. Inconclusive results are not listed. Entries that show only a call come without a potency. The source made the active and inactive calls. Unless noted, the call rests on the fitted dose curve; in most records, active means well fitted curve in the direction sought with a large enough effect; inconclusive means small, poorly fitted or top-dose-only effect, or another doubt; inactive means no such curve, though single readings can be large; an effect the other way counts as inactive or inconclusive.
# Columns and labels:
# [1] = biological target: Cytochrome P450 1A2 (Homo sapiens) (UniProt P05177); assay: p450-cyp1a2 (AID 410; calls by dose curve; further: potency means the concentration at half of the fitted maximal effect); details: recombinant CYP1A2, luciferin-ME demethylation, luminescence; series mostly up to 57 µM
# Outline: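 Luminescent demethylation readout: Luciferin-ME (100uM, equal to Km) turned over by 20nM CYP1A2 for 60 min at room temperature after NADPH regeneration addition, following 10 min compound preincubation. Normalization used 57 uM furafylline as full inhibition.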
# [2] = biological target: Glucocorticoid receptor (Homo sapiens) (UniProt P04150); assay: GR-GFP Redistribution (AID 450;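 active means compounds whose dose series gives a full or clear partial fitted curve of increased nuclear translocation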; further: potency means the concentration at half of the fitted maximal effect); details: U2OS GR-GFP nuclear translocation, laser cytometry, 2 h
# [3] = biological target: Glucocorticoid receptor (Homo sapiens) (UniProt P04150); assay: GR-EFC Redistribution (AID 451; calls by dose curve; further: potency means the concentration at half of the fitted maximal effect); details: CHO-K1 GR-EFC translocation, beta-gal luminescence, 2 h
# Outline: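 CHO-K1 cells stably expressing nuclear-localized β-gal enzyme acceptor and GR fused C-terminally to the enzyme donor fragment; ligand-driven nuclear translocation restores β-gal by complementation. Compounds titrated up to 46 uM final, 2 h at 37 °C; luminescence read.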
# [4] = biological target: Mitogen-activated protein kinase 10 (Mus musculus) (UniProt Q61831); assay: JNK3 AlphaScreen Assay (AID 530; active means well fitted curve in either direction with a large enough effect, not every such curve was filed as active;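 further: kinase came from lysate of stimulated human HepG2 cells; signal reports phosphorylation of biotinylated GST-cJun 1-79 at Ser73 with 10 µM ATP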); details: JNK3 lysate, c-Jun phosphorylation; series mostly up to 57.1 µM
# Outline: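 Phosphorylation of biotinylated GST-cJun(1-79) at Ser73 is measured by AlphaScreen proximity luminescence. Enzyme is JNK3 in HepG2 lysates activated with interleukin-1beta and tumor necrosis factor alpha; ATP is 10 uM final.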
# [5] = biological target: 3',5'-cyclic-AMP phosphodiesterase 4B (Homo sapiens) (UniProt Q07343); assay: qHTS Assay for Inhibitors of PDE-IV (AID 607; active means well fitted activation curve with a large enough effect in the main read-out, with a control signal flat, not every such curve was filed as active); details: HEK293 ACTOne CNG channel cells, membrane potential fluorescence; series mostly up to 22.9 µM
# Outline: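 Live HEK293 cells with a modified cyclic nucleotide-gated (CNG) channel report intracellular cAMP via membrane-potential dye fluorescence (ex 535/em 590 nm). Endogenous PDE-IV was targeted. Compounds were tested at up to 22.9 uM final; RO 20-1724 100 uM served as control.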
# [6] = qHTS Assay for Lipid Storage Modulators (AID 1519; calls by dose curve); details: Drosophila S3 cells, BODIPY lipid droplet/cell ratio, laser cytometry, cells loaded with oleic acid; for activity change, negative = inhibition: at 57.5 µM (top of the series)
# Outline: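 Cells seeded at 5,000 per well were treated with compounds over a concentration series and loaded with oleic acid (400 uM, as added). Lipid droplet fluorescence (488 nm excitation, 500-530 nm channel) was read by laser-scanning cytometry and normalized to 20 uM Triacsin C.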
# [7] = biological target: Ubiquitin carboxyl-terminal hydrolase 1 (Homo sapiens) (UniProt O94782); assay: Inhibitors of USP1/UAF1: Pilot qHTS (AID 504865); details: purified USP1/UAF1, Ub-rhodamine cleavage fluorescence; series mostly up to 114 µM;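 further: rhodamine fluorescence freed from ubiquitin-rhodamine substrate followed over time; top concentration of the series differs between compounds; nearly all actives have a fitted effect of over 35% in size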
# Outline: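 In 50mM HEPES pH 7.8 containing 0.5mM EDTA, 1mM TCEP, 0.1 mg/ml BSA and 0.01% Tween-20, 1nM USP1/UAF1 is exposed to compound for 15 min, then Ub-Rho (150nM final) is added and fluorescence is read over time.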
# [8] = biological target: DNA dC->dU-editing enzyme APOBEC-3G (Homo sapiens) (UniProt Q9HC16); assay: qHTS for inhibitors of Vif-A3G interactions: Validation (AID 588379); details: Vif-A3G protein interaction assay; series mostly up to 46.1 µM
# Outline: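 Yellow fluorescence (Ex 488, Em 500-530) of Vif-coexpressing HeLa A3G-eYFP cells, scanned by Acumen cytometer, reports blocked A3G degradation. Cells plated at 700/well overnight at 37 deg C before compound addition, then a further overnight compound incubation at 37 deg C.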
# [9] = system: Zika virus NS2B-NS3 protease; assay: Primary screen GU AMC qHTS for Zika virus inhibitors (AID 1347154); details: Zika NS2B-NS3 unlinked protease, AMC fluorogenic substrate; series mostly up to 54.1 µM; further: nearly all actives have a fitted effect of over 70% in size; further: potency means the concentration at half of the fitted maximal effect
# Outline: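 Unlinked Zika NS2B hydrophilic domain/NS3 protease domain noncovalent complex (25 nM final) in 10 mM Tris-HCl pH 8.0, 0.01% Tween 20, with AMC peptide substrate. Fluorescence (ex 340, em 450 nm) change over 15 min, room temperature; percent inhibition fitted to 4-parameter Hill equation.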
# [10] = Primary qHTS for small molecule stabilizers of the endoplasmic reticulum resident proteome: Secreted ER Calcium Modulated Protein (SERCaMP) assay (AID 1508630); details: SH-SY5Y GLuc-SERCaMP (Gaussia luciferase released on ER calcium loss) secretion, thapsigargin, luminescence; series mostly up to 38.4 µM
# Outline: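 The SH-SY5Y reporter protocol was run at 3 concentrations up to 38.3 uM (primary) or 11 concentrations (follow-up): 16 h compound, 100 nM thapsigargin for 4 h, then extracellular luciferase luminescence.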
# [11] = AP1 Signaling Pathway (AID 357; active means well fitted curve in either direction with a large enough effect, not every such curve was filed as active;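 further: ME-180 reporter cells stimulated with EGF at its EC50 level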); details: ME-180 AP-1-bla reporter, EGF-induced, beta-lactamase ratio, 5 h; at 38 µM (top of the series)
# Outline: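 Cells are seeded overnight, exposed to compound titrations and an EC50 level of EGF for 5 hours at 37 °C, then loaded with CCF4 dye for 2.5 hours. Beta-lactamase activity under the AP-1 element is read as a blue/green ratio.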
# [12] = biological target: Guanine nucleotide-binding protein G(i) subunit alpha-1 (Homo sapiens) (UniProt P63096); assay: qHTS Assay for Inhibitors of RGS12 GoLoco Motif Activity (Green Fluorophore) (AID 879); details: Galphai1/FITC-RGS12 GoLoco peptide, fluorescence polarization; series mostly up to 57.1 µM;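 further: negative values mean loss of peptide binding seen as reduced polarization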
# Outline: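 A drop in FITC polarization marked displacement of the FITC-tagged RGS12 GoLoco peptide (10 nM) from Gαi1 (50 nM). Compounds were incubated 10 min at room temperature in Tris pH 7.5 buffer containing 150 mM NaCl, 0.1 mM GDP and 0.05% NP40; unlabeled peptide titration served as control.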
# [13] = biological target: Pyruvate kinase (Leishmania mexicana) (UniProt Q27686); assay: qHTS Validation Assay for Inhibitors of Leishmania Mexicana Pyruvate Kinase (AID 945); details: purified L. mexicana pyruvate kinase, enzyme activity, E451W mutant enzyme; series mostly up to 57.5 µM
# Outline: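 Luminescent ATP detection (PKLight) after a 1 h room-temperature reaction of 0.2 nM LmPYK E451W mutant with 0.5 mM PEP and 0.1 mM ADP at pH 7.2. Activity is normalized to DMSO-only control wells.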
# [14] = biological target: Pyruvate kinase PKM (Homo sapiens) (UniProt P14618); assay: qHTS Assay for Activators of Human Muscle Pyruvate Kinase (AID 954; active means well fitted curve in the direction sought with a large enough effect, not every such curve was filed as active); details: purified human muscle pyruvate kinase, luciferase-coupled luminescence, 1 h; series mostly up to 57.5 µM
# Outline: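 Screening used highly purified human pyruvate kinase M2 under submaximal activity, with PEP at its Km and ADP below Km. After an hour at room temperature, ATP was read by luciferase luminescence.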
# [15] = biological target: Alpha-galactosidase A (Homo sapiens) (UniProt P06280); assay: Counterscreen for Glucocerebrosidase Inhibitors: qHTS Assay for Human alpha-Galactosidase at pH 4.5 (AID 992); details: purified enzyme, fluorogenic substrate; series mostly up to 76.9 µM
# Outline: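 Each compound is preincubated briefly with 2 nM enzyme before substrate addition (80 uM); plates then sit 20 min at ambient temperature, are quenched with 1M NaOH/1M glycine, and read fluorometrically.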
# [16] = biological target: alpha-glucosidase (Oryza sativa, rice) (UniProt Q653V4); assay: Counterscreen for Glucocerebrosidase Inhibitors: qHTS Assay for Rice alpha-Glucosidase at pH 5.0 (AID 997); details: rice alpha-glucosidase enzyme activity; series mostly up to 76.9 µM
# Outline: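 Endpoint fluorogenic assay at pH 5.0: compounds (0.7 nM to 77 uM) titrated against 4 nM rice enzyme and 400 uM 4-MU-alpha-glucoside for 20 min at room temperature; NaOH/glycine stop, read ex 365/em 440 nm, Hill-fitted AC50.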
# [17] = biological target: Muscarinic acetylcholine receptor M1 (Rattus norvegicus) (UniProt P08482); assay: qHTS Assay for Antagonists of Acetylcholine Muscarinic M1 Receptor: Measurement of IP-One Response (AID 944); details: CHO-M1 cells, IP-One HTRF, antagonist mode; series mostly up to 46.1 µM; further: nearly all actives have a fitted effect of over 75% in size
# Outline: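 IP1 accumulation measured via TR-FRET between d2-IP1 and Eu-cryptate anti-IP1 antibody after carbachol (200 nM, EC80) stimulation for 30 min; rat M1-transfected CHO cells received compound 10 min before agonist.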
# [18] = NFAT Signaling Pathway (AID 444; active means well fitted curve in either direction with a large enough effect, not every such curve was filed as active;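 further: carbachol stimulus at about its EC50 of 1 µM final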); details: Jurkat NFAT-bla M1, carbachol, beta-lactamase ratio, 5 h; at 38 µM (top of the series)
# Outline: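 Jurkat cells carrying an NFAT-driven β-lactamase reporter and co-transfected muscarinic M1 receptor were treated with compound plus carbachol (1 uM final, an EC50 level) for 5 h at 37 °C. CCF4 loading followed for 1 h at RT; 460/530 nm ratio gave %activity.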
# [19] = Stat Signaling Pathway (AID 446; active means well fitted curve in either direction with a large enough effect, not every such curve was filed as active;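 further: ME-180 cervical cancer cells given 40 pM IL-6 alongside compound; SIE-controlled beta-lactamase reporter measured as 460/530 nm FRET emission ratio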); details: ME-180 (cervical carcinoma) SIE beta-lactamase reporter, IL-6 stimulated, 5 h; at 38 µM (top of the series)
# Outline: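 Overnight-plated ME-180 cells bearing a STAT Inducible Element beta-lactamase reporter; 5 h co-exposure to compound and 40 pM IL-6; values normalized to 300 pM IL-6 and 125 nM JAK inhibitor controls.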
# [20] = biological target: Cytochrome P450 2C9 (Homo sapiens) (UniProt P11712); assay: qHTS Assay for Inhibitors and Substrates of Cytochrome P450 2C9 (AID 883); details: recombinant CYP2C9, luciferin-H luminescence, 60 min; series mostly up to 57.1 µM; further: potency means the concentration at half of the fitted maximal effect; nearly all actives have a fitted effect of over 60% in size
# Outline: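 A luminogenic readout tracked human CYP2C9 (10nM) converting deoxyluciferin (100uM, at KM) in 25mM KPO4 during 60 min at 37C with regenerated NADPH. Values normalized to 57uM sulphaphenazole as complete inhibition.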
# [21] = biological target: Muscarinic acetylcholine receptor M1 (Rattus norvegicus) (UniProt P08482); assay: qHTS Assay for Antagonists of Acetylcholine Muscarinic M1 Receptor: Kinetic Measurement of Intracellular Calcium Response (AID 943); details: M1-expressing cells, kinetic intracellular calcium fluorescence; series mostly up to 35.3 µM;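 further: Fluo-4 calcium signal as peak divided by basal fluorescence over 4 min; nearly all actives have a fitted effect of over 75% in size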
# Outline: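 Antagonism measured as reduction of carbachol-evoked (EC80, 100 nM final) calcium flux in rat M1-CHO cells after 10 min compound exposure. Fluo-4 signal read kinetically; ratio of maximal to basal fluorescence.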
# [22] = measured here: cell count channel max response
# [23] = measured here: lipid channel max response
# 3',5'-cyclic-AMP phosphodiesterase 4B (Homo sapiens), sequence (Q07343 whole entry, looked up): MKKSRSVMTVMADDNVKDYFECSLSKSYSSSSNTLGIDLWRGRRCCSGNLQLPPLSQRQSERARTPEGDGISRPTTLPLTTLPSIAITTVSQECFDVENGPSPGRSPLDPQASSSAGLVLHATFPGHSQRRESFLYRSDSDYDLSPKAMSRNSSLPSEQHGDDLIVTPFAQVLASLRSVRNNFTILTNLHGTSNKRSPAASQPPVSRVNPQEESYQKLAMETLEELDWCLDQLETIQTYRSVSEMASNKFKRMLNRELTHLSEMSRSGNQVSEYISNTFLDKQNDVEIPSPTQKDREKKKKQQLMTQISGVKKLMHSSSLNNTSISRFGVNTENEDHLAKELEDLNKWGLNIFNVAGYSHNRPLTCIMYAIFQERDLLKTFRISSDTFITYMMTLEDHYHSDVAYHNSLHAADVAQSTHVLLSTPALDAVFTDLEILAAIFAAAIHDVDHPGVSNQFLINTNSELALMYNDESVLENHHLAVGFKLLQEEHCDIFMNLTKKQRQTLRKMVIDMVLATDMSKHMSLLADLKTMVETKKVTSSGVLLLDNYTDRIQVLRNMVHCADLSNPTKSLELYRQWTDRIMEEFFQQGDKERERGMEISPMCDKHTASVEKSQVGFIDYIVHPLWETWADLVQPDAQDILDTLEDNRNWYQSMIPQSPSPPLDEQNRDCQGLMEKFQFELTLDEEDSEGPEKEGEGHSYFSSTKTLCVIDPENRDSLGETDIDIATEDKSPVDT
# DNA dC->dU-editing enzyme APOBEC-3G (Homo sapiens), sequence (Q9HC16 whole entry, looked up): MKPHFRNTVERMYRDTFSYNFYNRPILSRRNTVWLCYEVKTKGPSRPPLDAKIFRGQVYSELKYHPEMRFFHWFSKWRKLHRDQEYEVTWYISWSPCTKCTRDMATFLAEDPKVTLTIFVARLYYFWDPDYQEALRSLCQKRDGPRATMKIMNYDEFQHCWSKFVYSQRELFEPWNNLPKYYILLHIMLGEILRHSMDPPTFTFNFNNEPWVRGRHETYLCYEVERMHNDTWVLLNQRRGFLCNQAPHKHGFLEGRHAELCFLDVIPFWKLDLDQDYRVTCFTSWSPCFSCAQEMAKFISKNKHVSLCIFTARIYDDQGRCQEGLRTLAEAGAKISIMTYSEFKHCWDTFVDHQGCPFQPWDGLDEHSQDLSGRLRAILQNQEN
# Cytochrome P450 1A2 (Homo sapiens), sequence (P05177 whole entry, looked up): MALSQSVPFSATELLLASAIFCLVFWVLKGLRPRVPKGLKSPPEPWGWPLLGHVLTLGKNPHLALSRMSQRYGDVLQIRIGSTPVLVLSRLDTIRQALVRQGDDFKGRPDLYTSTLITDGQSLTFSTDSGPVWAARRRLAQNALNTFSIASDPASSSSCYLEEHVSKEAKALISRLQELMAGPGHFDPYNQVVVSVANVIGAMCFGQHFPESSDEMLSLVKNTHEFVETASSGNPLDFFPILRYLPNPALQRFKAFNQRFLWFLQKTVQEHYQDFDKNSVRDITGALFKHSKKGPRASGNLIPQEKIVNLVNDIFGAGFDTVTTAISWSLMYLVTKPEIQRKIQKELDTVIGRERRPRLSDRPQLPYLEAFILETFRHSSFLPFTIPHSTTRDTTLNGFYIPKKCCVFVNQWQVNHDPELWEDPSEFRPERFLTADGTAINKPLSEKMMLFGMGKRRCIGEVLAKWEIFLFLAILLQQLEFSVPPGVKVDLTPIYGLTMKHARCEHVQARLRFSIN
# Guanine nucleotide-binding protein G(i) subunit alpha-1 (Homo sapiens), sequence (P63096 whole entry, looked up): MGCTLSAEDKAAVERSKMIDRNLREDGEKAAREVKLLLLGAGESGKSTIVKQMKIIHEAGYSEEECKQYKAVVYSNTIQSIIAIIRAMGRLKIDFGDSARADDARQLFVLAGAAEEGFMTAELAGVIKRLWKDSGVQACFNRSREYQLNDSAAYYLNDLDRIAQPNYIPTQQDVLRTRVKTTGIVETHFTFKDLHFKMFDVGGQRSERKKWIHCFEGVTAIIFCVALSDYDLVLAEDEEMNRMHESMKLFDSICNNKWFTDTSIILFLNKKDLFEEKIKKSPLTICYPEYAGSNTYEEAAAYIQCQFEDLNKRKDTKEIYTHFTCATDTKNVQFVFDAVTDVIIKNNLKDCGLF
# Alpha-galactosidase A (Homo sapiens), sequence (P06280 whole entry, looked up): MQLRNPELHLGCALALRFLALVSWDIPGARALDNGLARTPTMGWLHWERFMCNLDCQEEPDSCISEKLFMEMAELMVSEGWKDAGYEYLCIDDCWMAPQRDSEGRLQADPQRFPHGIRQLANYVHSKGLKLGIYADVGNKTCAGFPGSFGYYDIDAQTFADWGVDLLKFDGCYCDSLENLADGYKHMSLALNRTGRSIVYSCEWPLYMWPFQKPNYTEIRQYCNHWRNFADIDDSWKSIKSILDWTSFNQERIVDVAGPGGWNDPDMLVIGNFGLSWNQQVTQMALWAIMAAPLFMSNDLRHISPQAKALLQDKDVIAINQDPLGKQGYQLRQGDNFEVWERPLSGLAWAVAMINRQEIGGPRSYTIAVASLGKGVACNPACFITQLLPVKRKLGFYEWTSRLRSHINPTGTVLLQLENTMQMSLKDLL
# Pyruvate kinase (Leishmania mexicana), sequence (Q27686 2-499 E452W): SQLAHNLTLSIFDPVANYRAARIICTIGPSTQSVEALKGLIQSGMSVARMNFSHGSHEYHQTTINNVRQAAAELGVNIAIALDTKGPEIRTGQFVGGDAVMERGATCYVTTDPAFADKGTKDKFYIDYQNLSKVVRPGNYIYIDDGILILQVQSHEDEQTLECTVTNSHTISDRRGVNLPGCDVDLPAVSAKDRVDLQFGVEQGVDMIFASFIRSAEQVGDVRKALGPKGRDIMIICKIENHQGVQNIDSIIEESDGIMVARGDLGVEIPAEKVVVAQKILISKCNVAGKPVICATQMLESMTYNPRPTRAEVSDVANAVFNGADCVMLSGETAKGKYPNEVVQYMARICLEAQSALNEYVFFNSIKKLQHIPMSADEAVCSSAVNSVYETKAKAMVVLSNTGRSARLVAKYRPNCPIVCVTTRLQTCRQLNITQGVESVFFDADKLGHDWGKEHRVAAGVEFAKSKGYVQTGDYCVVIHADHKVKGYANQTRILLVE
# Ubiquitin carboxyl-terminal hydrolase 1 (Homo sapiens), sequence (O94782 whole entry, looked up): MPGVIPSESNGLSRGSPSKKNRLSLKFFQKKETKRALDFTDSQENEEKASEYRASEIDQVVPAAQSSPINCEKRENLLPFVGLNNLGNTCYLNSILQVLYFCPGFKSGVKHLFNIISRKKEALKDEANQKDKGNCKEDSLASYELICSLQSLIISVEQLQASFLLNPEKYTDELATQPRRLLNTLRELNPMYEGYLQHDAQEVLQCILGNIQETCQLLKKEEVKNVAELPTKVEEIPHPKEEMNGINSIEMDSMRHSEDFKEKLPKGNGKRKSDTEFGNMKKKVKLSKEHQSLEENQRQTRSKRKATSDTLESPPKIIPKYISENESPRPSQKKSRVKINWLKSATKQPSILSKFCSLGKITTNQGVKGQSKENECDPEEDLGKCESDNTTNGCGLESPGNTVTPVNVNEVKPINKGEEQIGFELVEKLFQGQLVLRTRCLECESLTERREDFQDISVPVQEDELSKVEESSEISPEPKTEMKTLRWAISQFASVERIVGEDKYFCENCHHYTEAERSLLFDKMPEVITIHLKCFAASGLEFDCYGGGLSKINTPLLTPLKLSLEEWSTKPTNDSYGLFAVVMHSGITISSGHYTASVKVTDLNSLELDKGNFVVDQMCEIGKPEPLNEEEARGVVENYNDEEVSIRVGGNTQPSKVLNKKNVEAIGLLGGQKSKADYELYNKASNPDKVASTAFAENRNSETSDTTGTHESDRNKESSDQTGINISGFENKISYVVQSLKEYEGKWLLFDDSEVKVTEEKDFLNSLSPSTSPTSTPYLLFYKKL
# Pyruvate kinase PKM (Homo sapiens), sequence (P14618 whole entry, looked up): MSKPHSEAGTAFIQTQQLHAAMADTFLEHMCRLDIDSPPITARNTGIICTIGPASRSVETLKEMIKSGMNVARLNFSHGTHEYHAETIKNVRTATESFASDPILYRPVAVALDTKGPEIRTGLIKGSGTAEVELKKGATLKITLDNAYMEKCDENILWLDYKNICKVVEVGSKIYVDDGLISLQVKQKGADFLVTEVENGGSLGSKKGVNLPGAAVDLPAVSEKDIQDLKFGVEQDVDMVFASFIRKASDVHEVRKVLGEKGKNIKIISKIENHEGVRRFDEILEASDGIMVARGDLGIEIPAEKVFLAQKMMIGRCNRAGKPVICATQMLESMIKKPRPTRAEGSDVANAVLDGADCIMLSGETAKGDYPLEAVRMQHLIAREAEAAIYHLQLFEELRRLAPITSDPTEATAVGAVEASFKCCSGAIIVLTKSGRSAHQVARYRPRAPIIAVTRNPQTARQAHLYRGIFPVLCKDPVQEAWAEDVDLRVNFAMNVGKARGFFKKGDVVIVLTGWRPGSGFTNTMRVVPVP
# Glucocorticoid receptor (Homo sapiens), sequence (P04150 whole entry, looked up, the tested form may be a part): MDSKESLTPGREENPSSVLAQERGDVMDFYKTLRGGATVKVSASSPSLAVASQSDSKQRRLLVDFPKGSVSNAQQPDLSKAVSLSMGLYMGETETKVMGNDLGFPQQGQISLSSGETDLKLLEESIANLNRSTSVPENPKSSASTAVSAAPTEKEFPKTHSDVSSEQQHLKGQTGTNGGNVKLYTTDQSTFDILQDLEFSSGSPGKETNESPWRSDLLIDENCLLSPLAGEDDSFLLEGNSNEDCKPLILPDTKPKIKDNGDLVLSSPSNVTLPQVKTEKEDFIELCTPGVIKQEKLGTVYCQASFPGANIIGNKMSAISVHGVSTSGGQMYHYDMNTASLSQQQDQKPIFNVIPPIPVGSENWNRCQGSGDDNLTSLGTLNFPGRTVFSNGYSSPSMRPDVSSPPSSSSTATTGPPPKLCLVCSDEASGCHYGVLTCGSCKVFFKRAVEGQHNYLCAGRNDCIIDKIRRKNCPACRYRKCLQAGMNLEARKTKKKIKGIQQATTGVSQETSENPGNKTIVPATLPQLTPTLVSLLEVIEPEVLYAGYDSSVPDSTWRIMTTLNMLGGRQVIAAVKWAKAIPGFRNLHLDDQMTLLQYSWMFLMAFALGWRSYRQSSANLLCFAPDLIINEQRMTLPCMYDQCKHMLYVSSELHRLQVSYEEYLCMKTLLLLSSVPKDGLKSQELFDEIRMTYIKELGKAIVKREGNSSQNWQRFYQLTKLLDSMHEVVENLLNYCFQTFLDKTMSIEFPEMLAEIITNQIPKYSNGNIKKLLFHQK
structure (smiles),measurement,setting,value
N[C@H](C(=O)O)c1ccc(C(=O)O)c(O)c1,Potency,[1],inactive
same,Potency,[2],> 46 µM (inactive)
same,Potency,[3],> 46 µM (inactive)
same,Potency,[4],inactive
same,Potency,[5],inactive
same,"activity change, negative = inhibition",[6],2.68% (inactive)
same,max response,[6]; [22],-19.5%
same,max response,[6]; [23],-17.3%
same,Potency,[7],inactive
same,Potency,[8],inactive
same,Potency,[9],26.7 µM (active)
same,Potency,[10],inactive
C[C@@](N)(C(=O)O)c1ccc(P(=O)(O)O)cc1,Potency,[1],39.8 µM (active)
same,Potency,[2],> 46 µM (inactive)
same,Potency,[3],> 46 µM (inactive)
same,Potency,[4],inactive
same,"activity change, negative = inhibition",[6],-5.17% (inactive)
same,max response,[6]; [22],0.435%
same,max response,[6]; [23],-4.21%
same,Potency,[7],inactive
same,Potency,[8],inactive
same,Potency,[9],inactive
same,Potency,[10],inactive
CC(C)(C)NC[C@H](O)COc1cccc2[nH]c(=O)[nH]c12,"activity change, negative = inhibition",[11],-7.21% (inactive)
same,Potency,[1],inactive
same,Potency,[2],> 46 µM (inactive)
same,Potency,[3],> 46 µM (inactive)
same,Potency,[4],inactive
same,outcome,[12],inactive
same,Potency,[13],inactive
same,outcome,[14],inactive
same,outcome,[15],inactive
same,outcome,[16],inactive
same,"activity change, negative = inhibition",[6],-4.86% (inactive)
same,max response,[6]; [22],-1.97%
same,max response,[6]; [23],-5.55%
same,Potency,[8],inactive
same,Potency,[9],inactive
same,Potency,[10],inactive
CN1CCN(CCc2ccc(Cl)c(Cl)c2)CC1,Potency,[1],25.1 µM (active)
same,Potency,[2],> 46 µM (inactive)
same,Potency,[3],> 46 µM (inactive)
same,Potency,[4],inactive
same,Potency,[5],inactive
same,"activity change, negative = inhibition",[6],-0.655% (inactive)
same,max response,[6]; [22],-14.6%
same,max response,[6]; [23],-12.9%
same,Potency,[7],inactive
same,Potency,[8],inactive
same,Potency,[9],inactive
same,Potency,[10],inactive
N[C@H](C(=O)O)[C@@H]1C[C@@H]1C(=O)O,Potency,[1],inactive
same,Potency,[2],> 46 µM (inactive)
same,Potency,[3],> 46 µM (inactive)
same,Potency,[4],inactive
same,Potency,[5],inactive
same,outcome,[12],inactive
same,Potency,[17],inactive
same,Potency,[13],inactive
same,outcome,[14],inactive
same,outcome,[15],inactive
same,outcome,[16],inactive
same,"activity change, negative = inhibition",[6],0.571% (inactive) and -0.444% (inactive)
same,max response,[6]; [22],-21% and 5.3%
same,max response,[6]; [23],-19.5% and 5.06%
same,Potency,[7],inactive
same,Potency,[8],inactive
same,Potency,[9],inactive
same,Potency,[10],inactive
N[C@H](CCC(=O)N[C@H](CSN=O)C(=O)NCC(=O)O)C(=O)O,"activity change, negative = inhibition",[11],-9.57% (inactive)
same,Potency,[1],inactive
same,"activity change, negative = inhibition",[18],0.964% (inactive)
same,"activity, negative = inhibition",[19],14.7% (inactive)
same,Potency,[2],> 46 µM (inactive)
same,Potency,[3],> 46 µM (inactive)
same,Potency,[4],inactive
same,Potency,[5],inactive
same,outcome,[12],inactive
same,Potency,[20],5.01 µM (active)
same,Potency,[21],inactive
same,Potency,[13],inactive
same,outcome,[14],inactive
same,outcome,[15],inactive
same,outcome,[16],inactive
same,"activity change, negative = inhibition",[6],1.5% (inactive)
same,max response,[6]; [22],13.2%
same,max response,[6]; [23],16.6%
same,Potency,[8],inactive
same,Potency,[9],inactive
same,Potency,[10],inactive
